# Screening data as filed in PubChem BioAssay.
# Giardia FBPA inh: qHTS Assay for Inhibitors of Fructose-1,6-bisphosphate Aldolase from Giardia Lamblia; purified Giardia FBPA; Potency, µM (titrated, usually from 59.6 µM), without a hit: at the top dose activity, negative = inhibition, hits mostly inhibitors; 290,000 tested, 0.71% active; AID 2451, 2010; also: potency is read from the fitted curve at half-maximal effect; % is scaled to controls: 0 for no effect and ±100 for the full control effect; nearly all actives have a fitted effect of over 55% in size
# Target sequence (A8B2U2 whole entry, looked up): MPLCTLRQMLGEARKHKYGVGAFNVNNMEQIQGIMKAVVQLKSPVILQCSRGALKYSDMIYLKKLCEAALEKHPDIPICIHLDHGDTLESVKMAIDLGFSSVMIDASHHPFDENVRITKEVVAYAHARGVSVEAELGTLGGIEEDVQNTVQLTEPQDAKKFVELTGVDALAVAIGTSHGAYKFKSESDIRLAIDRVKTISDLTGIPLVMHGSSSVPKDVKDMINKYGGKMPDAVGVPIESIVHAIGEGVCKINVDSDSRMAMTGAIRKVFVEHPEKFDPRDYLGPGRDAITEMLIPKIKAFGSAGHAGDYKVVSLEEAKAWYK
#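 Giardia FBPA (40 nM reagent) was preincubated 10 min at RT with compound (up to 57.5 uM final), then substrate plus GAPDH/TPI/NAD/arsenate coupling system with diaphorase/resazurin was added; resorufin fluorescence (525/598 nm) was read after 20 min.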
# Shiga inhibitor: A qHTS for Small Molecule Inhibitors of Shiga Toxin | inhibition, % at 38.7 µM | 290,000 tested, 9.2% active | Vero cells, Shiga toxin protein synthesis inhibition reporter; in the data active = inhibition mostly above about 28%, no sharp cut-off; inactive = mostly below about 43%; also: 0% is about no effect
# Pf growth 48h: Primary qHTS for delayed death inhibitors of the malarial parasite plastid, 48 hour incubation | P. falciparum luciferase growth in erythrocytes, 48 h | Potency, µM (highest dose often 28.7 µM), for the others: top-dose activity change, negative = inhibition, usual class: inhibitors | 310,000 tested, 5.9% active; also: potency is read from the fitted curve at half-maximal effect; % is scaled to controls: 0 for no effect and ±100 for the full control effect
#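 Read-out is firefly luciferase luminescence from an integrated reporter in P. falciparum, so falling signal marks reduced parasite growth. Infected erythrocytes were at 2% hematocrit and 0.1% parasitemia (final) in Albumax-supplemented RPMI 1640.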
# Cycloheximide cs: Cycloheximide Counterscreen for Small Molecule Inhibitors of Shiga Toxin; cell reporter, cycloheximide protein synthesis inhibition counterscreen; max response, %; 300,000 tested, 12% active; in the data active = max response mostly above about 13%, no sharp cut-off; inactive = mostly below about 14%; also: read at 38.3 µM for the half of the compounds with a filed dose; 0% is about no effect
# Pf growth 96h: Primary qHTS for delayed death inhibitors of the malarial parasite plastid, 96 hour incubation. 320,000 tested, 6.9% active. P. falciparum luciferase reporter growth, 96 h. Potency, µM (doses to about 28.7 µM), for inactives: at the highest dose activity change, negative = inhibition, actives largely listed as inhibitors; also: potency is read from the fitted curve at half-maximal effect; % is scaled to controls: 0 for no effect and ±100 for the full control effect
#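 Two parasite generations (96 h, 37 C, 5% CO2) of compound exposure in infected erythrocytes (0.05% parasitemia, 2% hematocrit). Luciferase-reporter P. falciparum; decreased luminescence indicates inhibited growth, aimed at apicoplast-acting delayed death.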
# NS1 function inh: qHTS Assay for Inhibitors of Influenza NS1 Protein Function; Potency, µM (titrated, usually from 46.1 µM), for inactives: at the highest dose activity, positive = more growth; 270,000 tested, 0.4% active; calls by dose curve; also: potency is read from the fitted curve at half-maximal effect; actives are rising curves; nearly all actives have a fitted effect of over 50% in size
#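 Compounds were scored for reversing the slow growth caused by influenza A NS1 in S. cerevisiae, measured by optical density at 600 nm. Assay medium contained 2% galactose at pH 6.0; NS1-free yeast of the same strain were the positive control.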
# Starred values were filed as active, the others as inactive; ? = inconclusive; / = no result shown; ! = a repeat was not active; [ ] = remark or other dose. Rows were chosen to be rich in hits. Some 21% of all compounds tested hit in one or more screens of this group. Unless noted, calls follow the shape of the dose curve; as a rule, active = well fitted curve in the direction sought with a large enough effect; inconclusive = small, poorly fitted or top-dose-only effect, or another doubt; inactive = no such curve, though single readings can be large; an effect the other way counts as inactive or inconclusive.
SMILES,Giardia FBPA inh,Shiga inhibitor,Pf growth 48h,Cycloheximide cs,Pf growth 96h,NS1 function inh
CC1CCc2c(C(=O)Oc3cccc(-n4cnnn4)c3)csc2C1 (stereo unspecified),-6%,-9,5.9µM*,-1,?,-46%
O=S(=O)(c1cc(F)ccc1F)N1CCN(c2ncccn2)CC1,11%,-7,13%,8,-6%,22%
CCC(CC)C(=O)Nc1cc(C(=O)NCCc2ccccc2)ccc1Cl,2%,16,12%,33*,36%,4%
CN1CC(=O)N2Cc3[nH]c4ccccc4c3C[C@H]2C1=O,-3%,24,11%,-4,-1%,0%
COc1ccc2nc(NC(=O)CSc3nnc(-c4ccoc4C)n3C)sc2c1,14%,80*,40%,46*,-36%,-13%
COC(=O)CC1=COC(O)C2C(CO)=CC[C@@H]12 (stereo partly specified),2%[12.9 µM],/,/,/,/,/
CCCCCCSc1cccc(-c2nc3ccc(C)cn3c2NCc2ccccc2)c1,/,/,?,/,12µM*,/
O=C(Cn1c(C(F)(F)F)nc2ccccc21)OCC(=O)c1c[nH]c2ccccc12,0%,5,12µM*,1,4.1µM*,7%
COC(=O)c1cc(/C=C/c2ccccc2)[nH]n1,9%,25*,62%,20*,-93%,-32%
Oc1cc(-c2ccc(N3CCCCC3)nc2)cc2cccnc12,/,/,4.1µM*,/,2.9µM*,/
CCOc1ccc(NC(=O)CN(C)C(=O)CCCc2c[nH]c3ccccc23)cc1OCC,/,/,10µM*,/,?,/
COc1ccc(-n2c(/C=C/c3ccc4c(c3)OCO4)nc3ccccc3c2=O)cc1,0%,1,?,-2,9.3µM*,6%
CC(C)(C)OC(=O)COc1cc(F)ccc1[N+](=O)[O-],/,/,8%,/,46%,/
N[C@@]1(C(=O)O)CO[C@H]2[C@H](C(=O)O)[C@H]21,-9%,2,/,-5,/,/
O=[N+]([O-])c1cccc(-c2ccc(/C=N/Nc3nc(N4CCCCC4)nc(N4CCCCC4)n3)o2)c1,-1%,-13,2.3µM*,6,11%,/
C#CCNC(=O)C1=C[C@H](C(C)(C)C)C[C@H](OCc2ccc(CO)cc2)O1,-17%,24,?,8,?,-5%
CC(C)C[C@@H](CC(=O)N[C@@H](CCC(=O)O)CC(=O)O)NC(=O)[C@@H]1CNCC[C@H]1NC(=O)C[C@@H](NC(=O)C[C@H](CO)NC(=O)[C@@H]1CCCC[C@H]1N)C(C)C,-22%,/,/,/,/,/
COCc1cc(=O)[nH]c(Nc2nc3ccc(C)cc3o2)n1,-21%,82*,2.9µM*,43*,?,-11%
Cn1c(=O)[nH]c(=O)c2c1nc(N1CCCCC1)n2C/C=N/Nc1ccc(C(=O)O)cc1,3%,46,?,62*,47%,1%
COc1ccc(C2CC(O)(c3ccccc3)Oc3cc(OC)c(OC)c(OC)c32)cc1 (stereo unspecified),?,33,10µM*,20*!,10µM*,5%
c1ccc(-n2ncc3c(NCc4ccc5c(c4)OCO5)ncnc32)cc1,-3%,42*,-1%,20*,?,-4%
COCC(C)NC(=O)CSc1nc2ccccc2c(=O)n1CCc1ccc(S(N)(=O)=O)cc1 (stereo unspecified),/,1,?,-2,?,0%
Cc1cc(C(=O)N/N=C2\CCCC(C)C2)n[nH]1 (stereo unspecified),0%,47,17%,55*,/,-3%
COc1cccc(Cn2c(=O)c(-c3cccs3)nc3cnc(OCc4ccccc4)nc32)c1,7%,/,/,/,/,/
COc1ccc(NC(=O)c2ccc3c(c2)OCO3)cc1[N+](=O)[O-],-8%,60*,77%,31*,15%,-1%
SMILES,Giardia FBPA inh,Shiga inhibitor,Pf growth 48h,Cycloheximide cs,Pf growth 96h,NS1 function inh
CN(C)C(=O)Oc1ccc(Cl)c2cccnc12,-1%,8,2%,-2,28%,/
CCN(Cc1ccc(C#CCCO)cc1)CC1CCCN(CCc2cccc(F)c2)C1 (stereo unspecified),10%,-15,4.7µM*,5,-22%,2%
COc1cccc2cc(C(=O)NCc3ccc(C)cc3)c(=O)oc12,2%,2,7%,11,13%,3%
Cc1ccc(NC(=S)N/N=C/c2cccn2Cc2ccccc2F)cc1,7%,-3,9.3µM*,1,?,-5%
CCOc1ccc(-c2nc(-c3ccncc3)no2)cc1OCC,3%,40*,22%,17*,/,-1%
O=C(O)c1cccc(S(=O)(=O)N2CCOCC2)c1,3%,-8,-4%,-6,-19%,6%
CC(=O)N(c1ccccc1)C1CCCC1,6%,0,-1%,-2,0%,0%
Cc1ccc(CN2C3=NCCCN3c3ccccc32)cc1,3%,-4,12µM*,-5,?,-6%
Nc1ccc(C#Cc2ccc3c(=O)c4ccccc4oc3c2)cc1,8%,28*,76%,37*,-13%,9%
Cc1cc(C)nc(SCC(=O)OCN2C(=O)c3ccccc3C2=O)n1,-4%,-28,1.9µM*,-2,-24%,3%
CCn1cc(C(=O)NCc2ccccn2)c(=O)c2cc(F)c(N3CCN(C)CC3)cc21,11%,-18,-21%,-7,20%,-6%
O=C(CCCCCn1c(=O)[nH]c2ccsc2c1=O)N1CCCCC1,4%,1,12µM*,-1,?,-9%
Cc1cc(NC(=O)c2ccccc2)ccc1NC(=O)c1ccccc1Cl,-5%,/,1%,2,-6%,8%
CN(Cc1ccccc1)c1nc(-c2ccc(F)cc2)cc(C(F)(F)F)n1,/,-2,/,-3,/,/
Fc1ccc(CSc2nnc(Cc3sc(-c4ccccc4)nc3-c3ccccc3)o2)cc1,-2%,-16,/,2,12µM*,4%
CN(C)CCN(C(=O)COc1ccc(Cl)cc1)c1nc2cc3c(cc2s1)OCO3,-21%,-2,53%,22*,?,-11%
CC(=O)Nc1cccc(OCC(=O)Nc2ccc(F)cc2)c1,1%,-32,39%,15*,28%,-2%
CCOc1ccccc1NC(=O)NCc1ccc2c(c1)OCO2,5%,-4,8%,1,?,7%
Cc1ccc(/C=N/NC(=O)Cn2nnc(N)n2)o1,-6%,-11,-4%,-2,19%,1%
Cc1ccc2[nH]c(CNC(=O)c3ccccc3F)cc2c1,-1%,51,50%,29*,?,?
COc1ccc(C(=O)Nc2nc(C)c(C(=O)N(C)C)s2)cc1OC,4%,16,82%,30*,?,-6%
Cc1ccc(/C=C/C(=O)NCc2ccncc2)cc1,6%,23,12%,12,?,3%
Cc1ccc(-c2[nH]ncc2/C=N/n2c(C)nc3ccccc3c2=O)cc1,8%,16,48%,5,121%,-2%
